This note sets out measurements from PubChem BioAssay AID489036 (National Center for Advancing Translational Sciences (NCATS), 2010).

Records with an inconclusive call do not appear. Unmarked numbers belong to inactive results. Active and inactive are the calls of the source. Calls come from the whole dose curve; as a rule, active = well fitted inhibition curve with a large enough effect; inconclusive = small, poorly fitted or top-dose-only effect, or effect the other way; inactive = flat fitted curve, though single readings scatter.

The assay can be described thus: VP16 selectivity assay for inhibitors of ROR gamma transcriptional activity. Particulars: Drosophila Schneider Gal4-VP16 UAS-luciferase reporter, 20 h; series mostly up to 92.2 µM; activity change, negative = inhibition: at the top concentration. In outline: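 Drosophila Schneider cells stably expressing a Gal4-VP16 fusion under a metallothionein promoter and a UAS-driven Photinus luciferase reporter. Compound preincubated 1 hr, copper sulfate added (700 uM final), then 20 hr at ambient temperature before luminescence read.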
A general note: In a reporter assay the amount or activity of a reporter protein is the signal.
On to `O=C(CCCOc1ccccc1)Nc1nc2ccccc2[nH]1`, for which the Potency is 14.4 µM (active). For `COc1cc(O)c(C(CC(=O)N2C[C@H](C)C[C@H](C)C2)c2ccc3c(c2)OCO3)c(OC)c1` (stereo partly drawn), the “activity change, negative = inhibition” value is -26.4%. `CC(C)(C(=O)Nc1nccs1)C(c1ccccc1)c1ccc(O)cc1` (stereo not drawn): the Potency is 36.3 µM (active). With `COc1cc(O)c(C(CC(=O)N2CCCC(C)C2)c2ccccc2OC)c(OC)c1` (stereo not drawn), the “activity change, negative = inhibition” value was -19.2%. As for `COc1cc(O)c(C(CC(=O)N2CCCC(C)C2)c2ccc(C(C)C)cc2)c(OC)c1` (stereo not drawn), the Potency was 25.7 µM (active). Consider `C[C@H]1O[C@@H](O[C@H]2[C@@H](O)C[C@@H](O[C@H]3[C@@H](O)C[C@H](O[C@H]4CC[C@@]5(C)[C@H](CC[C@@H]6[C@@H]5CC[C@]5(C)[C@@H](C7=CC(=O)OC7)CC[C@]65O)C4)O[C@@H]3C)O[C@@H]2C)C[C@H](O)[C@@H]1O`, for which the “activity change, negative = inhibition” value was -3.54%. The same measure, in the same setting: under `CCCCNC(=O)CC(c1ccc2c(c1)OCO2)c1c(O)cc(OC)cc1OC` (stereo not drawn) stands -10.5%. Still for that read-out and setting: the value for `COc1cc(O)c(C(CC(=O)N2CCCC(CN3CCCCC3)C2)c2ccc3c(c2)OCO3)c(OC)c1` (stereo not drawn) was -3.73%. On to `COc1cc(O)c(C(CC(=O)N2CCC[C@H](C)C2)c2ccc3c(c2)OCO3)c(OC)c1` (stereo partly drawn), for which the Potency entry is “inactive”. The same measure, in the same setting: the value for `COc1cc(C)nc(-n2nc(C)cc2OC)n1` was 14.4 µM (active). For the compound `COc1cc(O)c(C(CC(=O)N2CCCC(C#N)C2)c2ccc3c(c2)OCO3)c(OC)c1` (stereo not drawn), the “activity change, negative = inhibition” value was 25.1%. Consider `COc1ccc(C(CC(=O)N2CCCC(C)C2)c2ccc3c(c2)OCO3)c(O)c1` (stereo not drawn), for which the “activity change, negative = inhibition” value was -16.5%. On the same count and under the same terms, under `COc1ccc(C(=O)Nc2cc(-c3ccc(C)cc3)no2)cc1` stands -29%.

As to `COc1cc(O)c(C(CC(=O)N2CCc3ccccc32)c2ccc3c(c2)OCO3)c(OC)c1` (stereo not drawn), the “activity change, negative = inhibition” value was -14.2%. With `COCC1CCCCN1C(=O)c1cc(COc2ccc3ncccc3c2)on1` (stereo not drawn), the Potency is 16.2 µM (active).

Regarding `Cc1cc(C)nc(-n2nc(C)cc2NC(=O)CNC(C)c2ccccc2)n1` (stereo not drawn), the Potency was 18.2 µM (active). Same read-out and setting: the value for `CCN(CC)c1ccc(/C=N/n2c(-c3ccccc3Br)n[nH]c2=S)cc1` was 2.04 µM (active); that for `COC(=O)c1ccc(OCC(=O)c2ccc(O)cc2O)cc1` was 2.04 µM (active). Still for that read-out and setting: the value for `Cc1ccc(C)c(/C=N/n2cc(-c3ccccc3)[nH]c2=S)c1` was 20.4 µM (active). On the same count and under the same terms, the value for `Cc1ccc(-c2cn(-c3ccccc3)c3[n+]2CCCS3)cc1` was 10.2 µM (active). On to `COc1cc(O)c(C(CC(=O)N2CC(C)OC(C)C2)c2ccc3c(c2)OCO3)c(OC)c1` (stereo not drawn), for which the “activity change, negative = inhibition” value is -11.2%. As for `COc1ccc(-c2c[n+]3c(n2-c2ccc(C)cc2)CCCCC3)cc1`, the Potency is 5.12 µM (active). The same measure, in the same setting: under `CCOC(=O)Cn1c(CN2CCc3ccccc3C2)nc2c1c(=O)n(C)c(=O)n2C` stands 5.12 µM (active).

For the compound `COc1ccc(-c2nnc(-c3ccc(N(C)C)cc3)o2)cc1`, the “activity change, negative = inhibition” value was -22.8%. Still for that read-out and setting: under `COc1cc(O)c([C@H](CC(=O)N2CC(C)CC(C)C2)c2ccc3c(c2)OCO3)c(OC)c1` (stereo partly drawn) stands -28.7%; under `COc1cc(O)c(C(CC(=O)N2CCCC(C(=O)N3CCCCC3)C2)c2ccc3c(c2)OCO3)c(OC)c1` (stereo not drawn), 6.67%. `COc1cc(OC)c(C(CC(=O)N2CCCC(C)C2)c2ccc3c(c2)OCO3)c(OC)c1` (stereo not drawn): the Potency is 51.2 µM (active). For `CC1CCCN(C(=O)CC(c2ccccc2)c2ccc(O)cc2)C1` (stereo not drawn), the “activity change, negative = inhibition” value is -20.2%.
